TRHR enhancer-1 – qHTS for Small Molecule Agonists and Allosteric Enhancers of Human TRH Receptor: Primary Screen for Enhancers. Thyrotropin-releasing hormone receptor (Homo sapiens), P34981. TRHR cells, fluo-8 calcium fluorescence, EC20 TRH enhancement. enhancement, % at 2 µM. actives 0.66% (n = 360,000). AID 493056, 2011; in the data active = enhancement above about 30%; note: 0% is about no effect
Target sequence (P34981 whole entry, looked up): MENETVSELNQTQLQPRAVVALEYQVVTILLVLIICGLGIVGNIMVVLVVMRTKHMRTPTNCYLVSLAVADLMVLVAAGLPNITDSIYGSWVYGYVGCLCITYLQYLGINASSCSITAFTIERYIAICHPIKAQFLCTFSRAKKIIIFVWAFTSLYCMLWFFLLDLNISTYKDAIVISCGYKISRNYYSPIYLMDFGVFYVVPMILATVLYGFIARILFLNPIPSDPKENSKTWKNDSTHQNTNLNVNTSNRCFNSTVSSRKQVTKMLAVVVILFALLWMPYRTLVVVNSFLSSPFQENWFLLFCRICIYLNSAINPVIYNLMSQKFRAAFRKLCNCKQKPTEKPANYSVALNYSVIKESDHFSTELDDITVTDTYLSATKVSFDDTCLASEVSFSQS
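Enhancer read-out: after compound pinning and an initial kinetic agonist-mode read, an EC20 of TRH (10 nM final) was injected and fluo-8 calcium signal (Ex 480/Em 530) followed at 1 s/cycle for 100 cycles in TRHR-expressing cells.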
D1 potentiator – Potentiators of Human D1 Dopamine Receptor: qHTS; D(1A) dopamine receptor (Homo sapiens), P21728; actives 0.036% (n = 360,000); AID 504651, 2011; potentiation, % at 10 µM; HEK293 TREx D1 cells, calcium flux, dopamine EC20 potentiation; in the data active = potentiation above about 30%; note: 0% is about no effect
Glioma ERSR ind – qHTS for Inducers of the Endoplasmic Reticulum Stress Response (ERSR) in Human Glioma: qHTS; Potency, µM, without a hit: at the top dose activation, most hits filed as activators; U87-MG GRP78 promoter luciferase reporter, 16 h; actives 0.02% (n = 420,000); note: potency is the fitted concentration of half-maximal effect; series mostly up to about 76 µM; % of control where 0% means no effect; nearly all actives have a fitted effect of over 35% in size
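ERSR induction read as luciferase luminescence (Bright-Glo, 10 min at room temperature) in stably transfected human U87-MG glioma cells exposed to compounds for 16 h, using GRP78 as sensor.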
D1 antag – Antagonist of Human D 1 Dopamine Receptor: qHTS; HEK293 TREx D1 cells, calcium flux, dopamine EC80; hits give low values; actives 3.2% (n = 360,000); AID 504652, 2011; activity change, negative = inhibition, % at 10 µM; in the data active = activity change below about -30%; note: % is set by controls: 0 for no effect and ±100 for the full control effect
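Antagonism measured as reduced calcium response to an EC80 dopamine addition following 180 s compound pre-read; cells were inducible HEK293 Trex D1 plated overnight at 30 C, read kinetically at 1 cycle/sec.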
TRHR agonist-1 – qHTS for Small Molecule Agonists and Allosteric Enhancers of Human TRH Receptor: Primary Screen for Agonists | AID 493084, 2011 | activation, % at 2 µM | TRHR cells, calcium flux fluo-8, FDSS agonist mode | actives 0.18% (n = 360,000); in the data active = activation above about 30%; note: 0% is about no effect
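Fluo-8-loaded TRHR cells; 10 s baseline, compound added, kinetic Ca2+ fluorescence read 1/s, agonist mode.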
D1 agonist – Allosteric Agonists of the Human D1 Dopamine Receptor: qHTS | D(1A) dopamine receptor (Homo sapiens), P21728 | HEK293 T-REx D1 cells, calcium flux, agonist mode | activation, % at 2 µM | actives 1% (n = 360,000) | AID 504660, 2011; in the data active = activation above about 30%; note: 0% is about no effect
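Agonism was scored from calcium flux recorded over 180 s (1 read/s) after pintool compound addition, following a 10-cycle baseline. Cells were inducible force-coupled HEK293 TREx D1, plated overnight at 30 C and loaded with no-wash calcium dye.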
TRHR enhancer-2 – qHTS for Small Molecule Agonists and Allosteric Enhancers of Human TRH Receptor: Confirmation Screen for Enhancers | shares compounds with TRHR enhancer-1 | TRH receptor cell assay, enhancer confirmation qHTS | activity change, negative = inhibition, % at 46.1 µM | 970 tested, under 10 active;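 note: compound effect scored on response to added TRH at EC20 of 10 nM; 0% is about no effect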
TRHR agonist-2 – qHTS for Small Molecule Agonists and Allosteric Enhancers of Human TRH Receptor: Confirmation Screen for Agonists | shares compounds with TRHR enhancer-1 | TRHR-expressing cells, agonist activation read-out | Potency, µM (titrated, usually from 46.1 µM), inactives show at the highest dose activation, actives largely listed as activators | actives 8% (n = 970); note: potency is the fitted concentration of half-maximal effect; 0% is about no effect; nearly all actives have a fitted effect of over 75% in size
Numbers without * were called inactive. A selection: hits, their analogues and other compounds. The true share with any hit is near 4%. Unless noted, calls come from the whole dose curve; as a rule, active = well fitted curve in the direction sought with a large enough effect; inconclusive = small, poorly fitted or top-dose-only effect, or another doubt; inactive = no such curve, though single readings can be large; an effect the other way counts as inactive or inconclusive.

How did O=C1CCC[C@@H]2C[C@@]3(C[C@@H]4CCN1[C@H]24)Nc1cc(Cl)c(Cl)cc1NC3=NCc1ccccc1 do in these assays?
Glioma ERSR ind: 5%

How did COc1nc(N)nc(CC(=O)C2CC2)n1 do in these assays?
TRHR enhancer-1: 62*; D1 potentiator: -5; Glioma ERSR ind: -5%; D1 antag: -3; TRHR agonist-1: 0; D1 agonist: 3; TRHR enhancer-2: -2; TRHR agonist-2: -1%

What do the screens show for `O=C(C1CC1)N1CCC(Oc2cccc(C(=O)N3CCCCC3CCO)c2)CC1` (configuration not stated)?
TRHR enhancer-1: -3; D1 potentiator: -4; Glioma ERSR ind: -3%; D1 antag: 2; TRHR agonist-1: 0; D1 agonist: 3

How did CC1C(=O)CC(c2ccccc2)NC1c1ccccc1 (configuration not stated) do in these assays?
TRHR enhancer-1: 45*; D1 potentiator: 3; Glioma ERSR ind: -4%; D1 antag: 10; TRHR agonist-1: 0; D1 agonist: 1; TRHR enhancer-2: -4; TRHR agonist-2: 2%

What do the screens show for `CCN(CC)C(=O)CSc1n[nH]c(=O)n1CCc1ccccc1`?
TRHR enhancer-1: 0; D1 potentiator: -2; Glioma ERSR ind: -1%; D1 antag: 1; TRHR agonist-1: -1; D1 agonist: 4

Results for CCN1CCN(CCCNC(=O)c2ccc3nc(Cc4ccc(OC)cc4)oc3c2)CC1 ?
TRHR enhancer-1: -2; D1 potentiator: 0; Glioma ERSR ind: -3%; D1 antag: -1; TRHR agonist-1: 0; D1 agonist: 5

How did N#C/C(=C\c1ccc(N2CCOCC2)o1)C(=O)NCCc1ccccc1 do in these assays?
TRHR enhancer-1: 7; D1 potentiator: 0; Glioma ERSR ind: 4%; D1 antag: 2; TRHR agonist-1: 58*; D1 agonist: 124*; TRHR enhancer-2: 3; TRHR agonist-2: 18µM*

Results for CSCC(C)N1CCC(CO)(CCc2ccccc2)CC1 (configuration not stated) ?
TRHR enhancer-1: -2; D1 potentiator: 6; Glioma ERSR ind: -2%; D1 antag: -5; TRHR agonist-1: 0; D1 agonist: 3

What do the screens show for `CN(C)/C=C/c1onc(-c2c(Cl)cccc2Cl)c1C#N`?
TRHR enhancer-1: 44*; D1 potentiator: -4; Glioma ERSR ind: 0%; D1 antag: 16; TRHR agonist-1: 0; D1 agonist: 4; TRHR enhancer-2: 4; TRHR agonist-2: inconclusive

What do the screens show for `Cc1ccc(-n2ncc3c(NCCCc4ccccc4)ncnc32)cc1C`?
TRHR enhancer-1: 0; D1 potentiator: -2; Glioma ERSR ind: 2%; D1 antag: -17; TRHR agonist-1: 0; D1 agonist: 3

How did COc1ccc([N+](=O)[O-])cc1NC(=O)c1cn(-c2ccc(Cl)cc2)c(=O)c2ccccc12 do in these assays?
TRHR enhancer-1: 72*; D1 potentiator: -4; Glioma ERSR ind: 2%; D1 antag: -23; TRHR agonist-1: 0; D1 agonist: 4; TRHR enhancer-2: inconclusive; TRHR agonist-2: 1%

Results for COc1cccc(Cn2c(=O)c(-c3cc(F)cc(F)c3)nc3cnc(N4CCN(C)CC4)nc32)c1 ?
Glioma ERSR ind: -3%

Results for Cn1c(O)c(/C=N/NC(=O)c2cc3ccccc3cc2O)c2ccccc21 ?
TRHR enhancer-1: 3; Glioma ERSR ind: 10%; D1 antag: -17; TRHR agonist-1: 46*; D1 agonist: 147*; TRHR enhancer-2: 0; TRHR agonist-2: 13µM*

How did Cc1cnc(C(=O)NCc2ccc(F)cc2)cn1 do in these assays?
TRHR enhancer-1: -7; Glioma ERSR ind: -4%; D1 antag: 2; TRHR agonist-1: 0; D1 agonist: 4

Results for O=[N+]([O-])c1cccc(-c2nn(-c3ccccc3)cc2CO)c1 ?
TRHR enhancer-1: 4; D1 potentiator: 5; Glioma ERSR ind: 3%; D1 antag: 1; TRHR agonist-1: 2; D1 agonist: 2

Results for Cc1csc(NC(=O)c2sc3nc(-c4cccs4)ccc3c2N)n1 ?
TRHR enhancer-1: 6; D1 potentiator: -1; Glioma ERSR ind: 2%; D1 antag: -3; TRHR agonist-1: 51*; D1 agonist: 73*; TRHR enhancer-2: 4; TRHR agonist-2: 10µM*

What do the screens show for `O=C(NCC1CCCO1)c1ccc2c(=O)n(CCc3ccccc3)c(=O)[nH]c2c1` (configuration not stated)?
TRHR enhancer-1: 46*; D1 potentiator: -6; Glioma ERSR ind: -2%; D1 antag: -3; TRHR agonist-1: 2; D1 agonist: 6; TRHR enhancer-2: 0; TRHR agonist-2: 2%

Results for COC(=O)c1c(NC(=O)COC(=O)c2ccc(Cl)cc2[N+](=O)[O-])sc2c1CCCCC2 ?
TRHR enhancer-1: -6; D1 potentiator: -1; Glioma ERSR ind: -5%; D1 antag: 6; TRHR agonist-1: 0; D1 agonist: 0

How did CCc1ccc(NC(=S)N2CCN(C)CC2)cc1 do in these assays?
TRHR enhancer-1: 58*; D1 potentiator: 5; Glioma ERSR ind: -2%; D1 antag: 7; TRHR agonist-1: 1; D1 agonist: 3; TRHR enhancer-2: 4; TRHR agonist-2: -1%
